# Experimental data taken from publication PMC6792352, “Limited Chemical Structural Diversity Found to Modulate Thyroid Hormone Receptor in the Tox21 Chemical Library” (Environmental Health Perspectives, 2019).
# Where a name gives a salt, the structure may show the parent alone.
# System: thyroid hormone receptor (endogenous TRα and TRβ)
# Design: species or system GH3-TRE-Luc (rat pituitary); GH3-TRE-Luc luciferase reporter, antagonist mode against 1 nM T3, loss of signal, qHTS
# Conditions: read-out: Average AC50 (uM) GH3-TRE-Antag, antagonist mode, 1 nM T3, no GH3 cytotoxicity hit
row,SMILES,AC50 [µM]
1,CCC(Cc1c(I)cc(I)c(N)c1I)C(=O)O (stereo not drawn) [Iopanoic acid],> 20
2,Cc1ccc2nc(-c3ccc(N)cc3)sc2c1S(=O)(=O)O,45.2
3,Oc1ccc(Cc2ccccc2O)cc1 [2-(4-Hydroxybenzyl)phenol],63.8
4,O=C(O)c1cccc(C[C@@H]2COc3ccc(OCc4nc5cc(F)ccc5s4)cc3[C@@H]2O)c1 [CP-085958],53.1
5,"Nc1ccc(C(=O)OCCCOC(=O)c2ccc(N)cc2)cc1 [Propane-1,3-diyl bis(4-aminobenzoate)]",59.8
6,OCc1c2ccccc2cc2ccccc12 [9-Anthracenemethanol],64.3
7,COc1c(C)c2c(c(O)c1C/C=C(\C)CCC(=O)O)C(=O)OC2 [Mycophenolic acid],0.537
8,"CC1=NC(C)OC1C (stereo not drawn) [2,4,5-Trimethyl-3-oxazoline]",> 90
9,COC(=O)N[C@H](C(=O)N[C@@H](Cc1ccccc1)[C@@H](O)CN(Cc1ccc(-c2ccccn2)cc1)NC(=O)[C@@H](NC(=O)OC)C(C)(C)C)C(C)(C)C [Atazanavir],19.5
10,CC1=C2[C@H](/C=C(\C)C(=O)O)CC[C@@H](C)[C@H]2CC1 [Valerenic acid],57.5
11,CC/C=C\C/C=C\C/C=C\CCCCCCCC(=O)O [Linolenic acid],> 50
12,CC(C)OC(=S)S [Proxan-sodium],> 90
13,NNc1ccc(C(=O)O)cc1 [4-Hydrazinobenzoic acid hydrochloride],84.8
14,C=C(C)C(=O)Nc1ccc(Cl)c(Cl)c1 [Chloranocryl],55.5
15,O=C(O)c1cc(Oc2ccc(C(F)(F)F)cc2Cl)ccc1[N+](=O)[O-] [Acifluorfen],71.8
16,CC(C)(C)C(=O)OCOP(=O)(COCCn1cnc2c(N)ncnc21)OCOC(=O)C(C)(C)C [Adefovir dipivoxil],46.6
17,CN1CCCN=C1COC(=O)C(O)(c1ccccc1)C1CCCCC1 (stereo not drawn) [Oxyphencyclimine hydrochloride],43.3
18,C=CC(=O)OCCOc1ccccc1 [2-Phenoxyethyl acrylate],47.8
19,CC1(C)C(/C=C(\Cl)C(F)(F)F)C1C(=O)OC(C#N)c1cccc(Oc2ccccc2)c1 (stereo not drawn) [alpha-Cyhalothrin],26.1
20,CCN(CC)CCNC(C(=O)OCCC(C)C)c1ccccc1 (stereo not drawn) [Camylofin],> 50

row,SMILES,AC50 [µM]
1,"O=C(O)COc1cc(Cl)c(Cl)cc1Cl [2,4,5-Trichlorophenoxyacetic acid]",70.6
2,CCC(C)(CC)c1cc(NC(=O)c2c(OC)cccc2OC)on1 [Isoxaben],> 90
3,Cc1c(OCC(F)(F)F)ccnc1C[S+]([O-])c1nc2ccccc2[nH]1 (stereo not drawn) [Lansoprazole],> 50
4,CC(C)Cc1ccc(C(C)C(=O)O)cc1 (stereo not drawn) [Ibuprofen],> 50
5,CN[C@H]1C[C@@H](N)[C@H](O)[C@@H](O[C@@H]2O[C@H](CO)[C@H](O)[C@@H]3OC4(O[C@H]23)O[C@H]([C@@H](N)CO)[C@H](O)[C@H](O)[C@H]4O)[C@@H]1O (stereo partly drawn) [Hygromycin B],12.9
6,"c1ccc2sc(SN(C3CCCCC3)C3CCCCC3)nc2c1 [N,N-Dicyclohexyl-2-benzothiazolesulfenamide]",33.2
7,CCOC(=O)c1c(N)sc2c1CCN(Cc1ccccc1)C2 [Tinoridine],37.8
8,C=CCNC1=C2C[C@@H](C)C[C@H](OC)[C@H](O)[C@@H](C)/C=C(\C)[C@H](OC(N)=O)[C@@H](OC)/C=C\C=C(/C)C(=O)NC(=CC1=O)C2=O [Tanespimycin],0.306
9,O=C(O)c1ccccc1Nc1cccc(C(F)(F)F)c1 [Flufenamic acid],29.6
10,[O-][N+](=Nc1ccccc1)c1ccccc1 [Azoxybenzene],> 50
11,CC(O)(CS(=O)(=O)c1ccc(F)cc1)C(=O)Nc1ccc(C#N)c(C(F)(F)F)c1 (stereo not drawn) [Bicalutamide],35.3
12,CCOC(=O)NC(=S)Nc1ccccc1NC(=S)NC(=O)OCC [Thiophanate],47.1
13,O=C(NOC[C@H](O)CO)c1ccc(F)c(F)c1Nc1ccc(I)cc1F [PD 0325901],4.11
14,CC[C@@H]1/C=C(\C)C[C@H](C)C[C@H](OC)[C@H]2O[C@@](O)(C(=O)C(=O)N3CCCC[C@H]3C(=O)O[C@H](/C(C)=C/[C@@H]3CC[C@H](Cl)[C@H](OC)C3)[C@H](C)[C@@H](O)CC1=O)[C@H](C)C[C@@H]2OC [Pimecrolimus],16
15,Oc1c(I)cc(I)c2cccnc12 [Iodoquinol],11.5
16,N#Cc1cc(Br)c(O)c(Br)c1 [Bromoxynil],69.3
17,CC1(C)[C@H](/C=C(\Cl)C(F)(F)F)[C@@H]1C(=O)O[C@@H](C#N)c1cccc(Oc2ccccc2)c1 [?-Cyhalothrin],33.9
18,CCCCCCCCCCO[C@@H]1O[C@H](CO)[C@@H](O)[C@H](O)[C@H]1O [Decyl beta-D-glucopyranoside],68.4
19,CC(C)c1ccc2oc3nc(N)c(C(=O)O)cc3c(=O)c2c1 [Amlenanox],32.7
